Source: PubChem BioAssay (NCI)
Compounds without any hit were thinned out: in the full panel of roughly 83,000, 20% have a hit.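 Negative percent growth values reflect cell death: -40 means 40% of the cells present at the start died, and -100 means all died.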 Values without a mark were called inactive. The source made the active and inactive calls. Rule for the calls: active = growth percent below 10; inactive = the rest.

What follows are molecules tested on MDA-MB-468 breast (assay: NCI-60 one-dose screen, 48 h (100 = growth as untreated, 0 = no growth, -100 = all killed)). Conditions: 10 µM unless noted.

**Q.** How did the growth turn out when `COc1cc(NC(=O)Nc2cnc(Nc3ccc(N4CCOCC4)cc3)nc2Oc2cccc(OC)c2)cc(OC)c1` was run?
**A.** 29.9%

**Q.** With `COc1cccc(OC)c1OC(=O)c1ccccc1` as the molecule, how does the growth read?
**A.** 105%

**Q.** `CN(C)CCCn1c2c(c3ncccc3c1=O)C(=O)c1ccccc1-2` was tested. Which growth did it give?
**A.** 31.7%

**Q.** Which growth does the source give for `O=C(CSC(=S)n1cnnc1)NC(=O)c1ccccc1` here?
**A.** 119%

**Q.** For `COc1cccc2cc(-c3cc4ccccc4[nH]3)/c(=N/C(=S)Nc3ccccc3)oc12`, which growth is on record?
**A.** 79.1%

**Q.** How did the growth turn out when `CCN(CC)CCOc1ccc2c(c1O)C(=O)c1ccccc1C2=O` was run?
**A.** 80.3%

**Q.** Which growth does the source give for `c1cc(OCCN2CCCC2)ccc1CNc1ccc2nc(CCC3CCCCC3)[nH]c2c1` here?
**A.** 43.6%

**Q.** With `CN(C)/C=C1\SC(=Nc2ccc(Cl)cc2)NC1=O` as the molecule, how does the growth read?
**A.** 110%

**Q.** Which growth does the source give for `O=c1[nH]c2ccccc2n1C1CCN(CCOc2ccccc2)CC1` here?
**A.** 78.9%

**Q.** How did the growth turn out when `COc1ccc(-c2cc(-c3cc(OC)ccc3OC)nc(N)c2C#N)cc1` was run?
**A.** 70.2%

**Q.** How did the growth turn out when `CCOc1nc(-c2ccccc2)cc2c(O)c(C(=O)N/N=C/c3ccccc3)[nH]c(=O)c12` was run?
**A.** 105%

**Q.** `COc1ccc(C2CC(c3cccc(Nc4ccnc5cc(Cl)ccc45)c3)=NN2C=O)cc1` (stereo not given) was tested. Which growth did it give?
**A.** 7.85% (active)

**Q.** How did the growth turn out when `CCN1C(=S)N(CC)C2C1NC(=S)N2/N=C/C=C/c1ccccc1` (stereo not given) was run?
**A.** 2.3% (active)

**Q.** For `N#Cc1cccc(C2C3=C(COC3=O)N(CCO)c3cc4c(cc32)OCO4)c1` (stereo not given), which growth is on record?
**A.** 21%

**Q.** `CC(C)=CCCC(C)c1ccc(C)c2c1OCN(CC1CCNCC1)C2` (stereo not given) was tested. Which growth did it give?
**A.** 7.48% (active)

**Q.** For `Cc1cc(N2CCN(CC(=O)Nc3ccc4c(ccn4Cc4ccccc4)c3)CC2)nc(N2CCOCC2)n1`, which growth is on record?
**A.** 67%

**Q.** Which growth does the source give for `COC(=O)OC1C(O[C@H]2C[C@H]3[C@@H]4CC=C5C[C@@H](O)CC[C@]5(C)[C@H]4CC[C@]3(C)[C@H]2[C@H](C)C(=O)CCC(C)C)OCC(O)C1OC1OCC(O)C(O)C1OC(=O)c1ccc(OC)cc1` (stereo not given in full) here?
**A.** -22.8% (active)

**Q.** For `CC(=O)COc1ccc(Cl)cc1Cl`, which growth is on record?
**A.** 92.4%

**Q.** How did the growth turn out when `COc1cc2c(cc1OC)-c1ccc3cc4c(cc3c1N(CCN(C)C)C2)OCO4` was run?
**A.** -30.4% (active)

**Q.** For `O=CN(SSN(C=O)C1CCCCC1)C1CCCCC1`, which growth is on record?
**A.** 108%

**Q.** How did the growth turn out when `COc1ccc(-c2nc(SCC(=O)Nc3nc(-c4ccccc4)cs3)[nH]c(=O)c2C#N)cc1` was run?
**A.** 84.2%

**Q.** With `Cc1cccc(/C=N/Nc2cc(C)c3cccc(C)c3n2)n1` as the molecule, how does the growth read?
**A.** 88.7%

**Q.** How did the growth turn out when `C#Cc1nc(C2=C(C)C(OC(C)=O)/C(=N/OC(C)=O)C2)cs1` (stereo not given) was run?
**A.** -60.7% (active)

**Q.** For `CC(=O)Oc1ccc(Nc2c3ccccc3nc3ccccc23)cc1`, which growth is on record?
**A.** -25.6% (active)

**Q.** For `N#C/C(=C\c1ccc2ccccc2c1)c1cc2ccccc2[nH]1`, which growth is on record?
**A.** 30.5%

**Q.** With `COc1ccc(C(O)c2cc3c(N)c(C(=O)Nc4cccc(Br)c4)sc3nc2C)cc1` (stereo not given) as the molecule, how does the growth read?
**A.** 19.6%

**Q.** How did the growth turn out when `Cc1nc(-c2cc3ccccc3c(N3CCN(C)CC3)n2)cs1` was run?
**A.** 87%

**Q.** Which growth does the source give for `COC(=O)c1ccc(NC(=O)CSc2nc(-c3ccc(F)cc3)nc3ccccc23)cc1` here?
**A.** 80.1%

**Q.** For `OCCNc1nc(NCCO)nc(Nc2ccc(C3=NN(c4ccc(Cl)cc4)C(c4ccc(Cl)cc4)C3)cc2)n1` (stereo not given), which growth is on record?
**A.** 85.7%

**Q.** For `CCSCC1CC(O)(c2ccccc2)CC(c2ccc(F)cc2)O1` (stereo not given), which growth is on record?
**A.** 8.89% (active)

**Q.** With `CC1(C)c2[nH]c3ccccc3c2C[C@]2(C)[C@H]3CC=C4[C@@H]5C[C@@](C)(C(N)=O)CC[C@]5(C)CC[C@@]4(C)[C@]3(C)CC[C@@H]12` as the molecule, how does the growth read?
**A.** 21.7%

**Q.** For `NC(=O)OCCn1cc(-c2nc(-c3c[nH]c4ncccc34)cs2)c2ccccc21`, which growth is on record?
**A.** 12.4%

**Q.** `C=C(C)[C@@H]1CC[C@]2(COC(=O)c3ccccc3C(=O)O)CC[C@]3(C)[C@H](CC[C@@H]4[C@@]5(C)CCCNC(C)(C)[C@@H]5CC[C@]43C)[C@@H]12` was tested. Which growth did it give?
**A.** 52%

**Q.** With `N#Cc1c(-c2ccccc2)cc(-c2ccccc2)n(CC(=O)NO)c1=O` as the molecule, how does the growth read?
**A.** 43.5%

**Q.** Which growth does the source give for `C=CCNc1nc(NN2C(=O)c3cccc4cccc(c34)C2=O)nc(-n2cnc3ccccc32)n1` here?
**A.** 80.5%

**Q.** Which growth does the source give for `CCCCCCCCCCCCSC1=CC(=O)C=CC1=O` here?
**A.** 82.8%

**Q.** With `Cn1cccc1C(=O)C1C(c2cccc([N+](=O)[O-])c2)C2C3CCCCC3CN2C12C(=O)Nc1ccc(Cl)cc12` (stereo not given) as the molecule, how does the growth read?
**A.** 32%

**Q.** For `O=C1NN(c2ccccc2)C(c2ccc3c(c2)OCO3)N2CCC[C@@H]12` (stereo not given in full), which growth is on record?
**A.** 121%

**Q.** Which growth does the source give for `Cc1nc2ccccc2c(=O)n1-c1cccc(OCc2cn(-c3cccc(O)c3)nn2)c1` here?
**A.** 87.7%

**Q.** For `COC(=O)[C@H](NC(=O)C1(C)CCC[C@]2(C)[C@H]3C[C@H]4C(C(C)C)=C[C@]3(CC[C@@H]12)[C@@H]1C(=O)CCC(=O)[C@@H]14)C(C)C` (stereo not given in full), which growth is on record?
**A.** 101%
